Compound activity deposited in PubChem BioAssay by several laboratories.
Sampled rows, rich in hits. Any-hit rate of the full collection: about 1.7%.
SSB-PriA inh: inhibitors of Klebsiella pneumoniae PriA binding to SSB C-terminal tail, primary screen, biochemical, AlphaScreen. inhibition, % at 33 µM. AID 1272365, 2023. PriA–SSB C-terminal tail interaction (Klebsiella pneumoniae). 430,000 tested, 0.6% active. AlphaScreen SSBct-PriA binding, biotinylated peptide; in the data active = inhibition mostly above about 37%, no sharp cut-off; inactive = mostly below about 20%
Y pestis TopoI: Yersinia pestis topoisomerase I inhibitors, primary screen, biochemical, cleavage product accumulation, plate reader, single point; DNA topoisomerase I (Yersinia pestis CO92); 360,000 tested, 0.064% active; activity, % at 10 µM; Y. pestis Topo-I cleavage product accumulation; AID 504884, 2011; in the data active = activity above about 50%, passing the limit was not always enough
PrP 5UTR inh: inhibition of PrP 5' UTR reporter expression. cell-based PrP 5' UTR mRNA reporter, plate reader. 340,000 tested, 0.35% active. inhibition, % (concentration not given with the values); in the data active = inhibition above about 52%
PrPC TRFRET: inhibitors of human cell surface prion protein PrPC, primary screen, cell-based, TR-FRET | Major prion protein (Homo sapiens), P04156 | TR-FRET read-out | inhibition, % at 13.8 µM | 370,000 tested, 0.43% active | AID 720596, 2013; in the data active = inhibition above about 24%
BJeLR lethal: MLPCN primary cell-based screen for lethality selective to Ras in HRASV12 cells | BJeLR (HRASV12) viability, CellTiter-Glo ATP luminescence, 48 h | inhibition, % (test concentration not listed) | 300,000 tested, 0.17% active | AID 1554, 2009; in the data active = inhibition above about 50%
PfHsp40 rescue: rescue of yeast from PfHsp40 toxicity, primary screen, S. cerevisiae, ATP luminescence. S. cerevisiae expressing PfHsp40, growth rescue. growth rescue, % at 12.5 µM. 340,000 tested, 0.68% active; in the data active = growth rescue above about 28%, passing the limit was not always enough;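 note: yeast W303a lacking pdr1 and pdr3 grown in galactose medium; growth measured after three days at 30 °C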
PrPC confirm: confirmation of inhibitors of cell surface human prion protein, confirmation, cell-based, TR-FRET. shares compounds with PrPC TRFRET. cell surface PrPC level. inhibition, % at 13.8 µM. 1,500 tested, 65% active. AID 743200, 2013; in the data active = inhibition above about 25%
LD9 cytotox: cytotoxicity in LD9 cells, cytotoxicity control for cell surface PrPc inhibitor project, cell-based, luminescence, high throughput | inhibition, % at 13.8 µM | 1,500 tested, 29% active | luminescence viability | shares compounds with PrPC TRFRET; in the data active = inhibition above about 9.5%
Large screens that a line does not name were inactive (follow-up assays come after a bar, where shown).

COc1ccc(S(=O)(=O)N(CC(=O)NN=Cc2cccs2)c2ccc(C)cc2)cc1OC	none (no result: Y pestis TopoI, PrP 5UTR inh, PrPC TRFRET, BJeLR lethal, PfHsp40 rescue)
CCCc1nc(SCC(=O)Nc2cc(C)on2)c2ccccc2n1	PrPC TRFRET 122.9 | PrPC confirm 120.4 | LD9 cytotox inactive
Cc1ccc(NC(=O)CSc2ncnc3ccccc23)cc1S(=O)(=O)N1CCCCCC1	PrPC TRFRET 67.3 | PrPC confirm 77.3 | LD9 cytotox inactive
Cc1nc2ccccn2c1C(=O)NCCN1Cc2ccccc2OCC1=O	none (no result: Y pestis TopoI, PrP 5UTR inh, PrPC TRFRET, BJeLR lethal, PfHsp40 rescue)
CN1CC(=O)NC(c2ccc(Br)cc2)C1=O (stereo not given)	none (no result: Y pestis TopoI, PrP 5UTR inh, PrPC TRFRET, BJeLR lethal, PfHsp40 rescue)
COc1cc(NC(=O)c2cc(C3CC3)on2)ncn1	none (no result: Y pestis TopoI, PrP 5UTR inh, PrPC TRFRET, BJeLR lethal, PfHsp40 rescue)
O=S(=O)(c1ccc(F)cc1)N1CCN(c2ccc(-c3ccco3)nn2)CC1	none (no result: Y pestis TopoI, PrP 5UTR inh, PrPC TRFRET, BJeLR lethal, PfHsp40 rescue)
COc1ccc(C(=O)Nc2ccc(NC(=O)c3cc(OC)c(OC)c(OC)c3)cn2)cc1	PrPC TRFRET 43.5 | PrPC confirm 37.6 | LD9 cytotox inactive
Cc1nn(Cc2ccc(Cl)cc2)c(C)c1NC(=O)c1cc(-c2ccco2)on1	PrPC TRFRET 32 | PrPC confirm 31 | LD9 cytotox inactive
O=C(Nc1ccc2c(c1)OCO2)c1cc(-c2ccc(O)cc2)on1	PrPC TRFRET 32.0 | PrPC confirm inactive | LD9 cytotox inactive
c1ccc(-c2nnc3sc(-c4ccccn4)nn23)cc1	none (no result: Y pestis TopoI, PrP 5UTR inh, PrPC TRFRET, BJeLR lethal, PfHsp40 rescue)
O=C(NCC1COC2(CCCCC2)O1)c1cc(Cl)ccc1Cl (stereo not given)	none (no result: Y pestis TopoI, PrP 5UTR inh, PrPC TRFRET, BJeLR lethal, PfHsp40 rescue)
O=c1nc(SCc2c(F)cccc2Cl)c2c([nH]1)CCCC2	none (no result: Y pestis TopoI, PrP 5UTR inh, PrPC TRFRET, BJeLR lethal, PfHsp40 rescue)
Cc1cc2ccccc2n1CCNC(=O)c1cccs1	PrPC TRFRET 33 | PrPC confirm 25 | LD9 cytotox inactive
COc1ccccc1CNC(=O)C(=O)NC[C@H]1CCCN1S(=O)(=O)c1cc(C)ccc1C	none (no result: Y pestis TopoI, PrP 5UTR inh, PrPC TRFRET, BJeLR lethal, PfHsp40 rescue)
Cc1ccc(S(=O)(=O)N2CCCCC2)cc1NC(=O)CSc1ncnc2ccccc12	PrPC TRFRET 62.7 | PrPC confirm 71.1 | LD9 cytotox inactive
Cc1ccc(S(=O)(=O)N2CCCCC2)cc1NC(=O)Cn1cnnn1	none
Cc1ccc2cccc(NS(=O)(=O)c3ccccc3)c2n1	PrPC TRFRET 34, BJeLR lethal 69 (no result: Y pestis TopoI, PrP 5UTR inh, PfHsp40 rescue) | PrPC confirm 67 | LD9 cytotox 71
Cc1cccc2cc(C(c3nnnn3Cc3ccccc3)N3CCN(c4ccccc4)CC3)c(=O)[nH]c12 (stereo not given)	PrPC TRFRET 59 | PrPC confirm inactive | LD9 cytotox inactive
CCc1cc2c(=O)c(-c3ccc4c(c3)OCO4)coc2c(CN(C)C)c1O	PrPC TRFRET 86.4 | PrPC confirm 95.4 | LD9 cytotox inactive
Cc1ccc(NC(=O)CSc2ncnc3ccccc23)cc1Cl	none (no result: Y pestis TopoI, PrP 5UTR inh, PrPC TRFRET, BJeLR lethal, PfHsp40 rescue)
CCOC(=O)c1sc(NC(=S)NC(=O)C2CCCC2)cc1C	PrPC TRFRET 25.9 | PrPC confirm 56.3 | LD9 cytotox inactive
Cc1ccc2nc(Br)c3c(c2c1)OC(CBr)C3 (stereo not given)	PrPC TRFRET 29 | PrPC confirm 43 | LD9 cytotox inactive
CCOC(=O)c1nnn(-c2ccccc2OC)c1C(=O)OCC	none (no result: Y pestis TopoI, PrP 5UTR inh, PrPC TRFRET, BJeLR lethal, PfHsp40 rescue)
N#CCCN1CCN(c2ccccc2)CC1	none (no result: Y pestis TopoI, PrP 5UTR inh, PrPC TRFRET, BJeLR lethal, PfHsp40 rescue)
O=C1c2ccccc2NC(c2ccc(-c3ccc(Br)cc3)o2)N1O (stereo not given)	none
Cc1cc(C)c(C(=O)Nc2ccc(OC(C)C)cc2)c(C)c1	none (no result: Y pestis TopoI, PrP 5UTR inh, PrPC TRFRET, BJeLR lethal, PfHsp40 rescue)
COc1ccc(C)cc1Nc1c(C#N)cnc2ccc(Cl)cc12	none (no result: Y pestis TopoI, PrP 5UTR inh, PrPC TRFRET, BJeLR lethal, PfHsp40 rescue)
COc1ccc(-c2cc(NCc3ccccn3)n3ncnc3n2)cc1	none
Cc1nonc1NC(=O)CSc1nc(CCC2CCCC2)nc2ccccc12	none
C=CCn1c(=O)c(C(=O)NCCNCC)c(O)c2ccccc21	none
CC(C)C1Cc2ccccc2-c2[nH]c(=S)[nH]c(=O)c21 (stereo not given)	PrPC TRFRET 75 (no result: PrP 5UTR inh, PfHsp40 rescue) | PrPC confirm 94 | LD9 cytotox inactive
O=C(c1ccccc1)c1cc2cc(Br)cc(Br)c2o1	none (no result: Y pestis TopoI, PrP 5UTR inh, PrPC TRFRET, BJeLR lethal, PfHsp40 rescue)
COC(=O)c1sc(NC(=O)C2CCCCC2C(=O)O)c(C(=O)OC)c1C (stereo not given)	PrPC TRFRET 27.4 | PrPC confirm 41.9 | LD9 cytotox inactive
CC(C)(C)[C@H](NC(=O)OCc1ccccc1)C(=O)O	none (no result: Y pestis TopoI, PrP 5UTR inh, PrPC TRFRET, BJeLR lethal, PfHsp40 rescue)
Cc1cc(C)cc(NC(=O)c2cccn2-c2ncc(C(F)(F)F)cc2Cl)c1	PrPC TRFRET 32 | PrPC confirm inactive | LD9 cytotox inactive
CC[C@H](C)[C@@H]1NC(=O)[C@@H](CC(C)C)NC(=O)[C@H](C(C)C)NC(=O)[C@H]2CSSC[C@H](NC1=O)C(=O)N2	PrPC TRFRET 40.9 (no result: SSB-PriA inh, Y pestis TopoI, PrP 5UTR inh, BJeLR lethal, PfHsp40 rescue) | PrPC confirm 46.7 | LD9 cytotox 98.9
CCOC(=O)c1c(NC(=O)CSc2nnc(Cc3ccccc3)o2)sc(C(C)=O)c1C	PrPC TRFRET 27 | PrPC confirm inactive | LD9 cytotox inactive
CC(C)(C)c1nc(SCC(=O)NC2CCCC2)c2ccccc2n1	none
CN1CCC(N(C)c2ncnc3ccc(Br)cc23)CC1	none (no result: BJeLR lethal)
Cc1ccc(S(=O)(=O)N2CCCCC2)cc1NC(=O)Cn1ncc(Cl)c(Cl)c1=O	PrPC TRFRET 31.0 (no result: BJeLR lethal) | PrPC confirm inactive | LD9 cytotox 93.8
O=C(Nc1ccc(S(=O)(=O)C(F)F)cc1)c1cccc(S(=O)(=O)N2CCOCC2)c1	PrPC TRFRET 28.6 | PrPC confirm inactive | LD9 cytotox 15.8
CCOC(=O)c1sc(NC(=S)NC(=O)CC(C)C)cc1C	PrPC TRFRET 36.8 | PrPC confirm 39.7 | LD9 cytotox inactive
O=S(=O)(Nc1cccc2cccnc12)c1ccc(S(=O)(=O)N2CCCC2)cc1	SSB-PriA inh 45, PrPC TRFRET 37 | PrPC confirm inactive | LD9 cytotox 24
Cc1cccc(Nc2nc(NCc3ccco3)c3ccccc3n2)c1	PrPC TRFRET 29.7 | PrPC confirm 31.4 | LD9 cytotox 29.3
NC(=O)c1c(NC(=O)Cc2ccc(F)cc2)sc2c1CCC2	none (no result: Y pestis TopoI, PrP 5UTR inh, PrPC TRFRET, BJeLR lethal, PfHsp40 rescue)
O=C(NCc1cccs1)C1CCN(S(=O)(=O)c2cccs2)CC1	none
O=C(Nc1ccc(N2CCN(C(=O)c3ccccc3)CC2)c(Cl)c1)c1ccc(Br)o1	PrPC TRFRET 33 | PrPC confirm 41 | LD9 cytotox 24
